This is a sample that favours compounds with a hit; in the whole collection about 0.81% have one here.
TRPML1 ag – qHTS for Agonists of the Human Mucolipin Transient Receptor Potential 1 (TRPML1); Mucolipin-1 (Homo sapiens), Q9GZU1; TRPML1-expressing cells, Ca2+ dye fluorescence, FDSS; activation, % (test concentration not listed); 410,000 compounds, 0.12% hits; in the data active = activation above about 50%; inconclusive = mostly about 30% to 49%; also: 0% is about no effect
Target sequence (Q9GZU1 whole entry, looked up): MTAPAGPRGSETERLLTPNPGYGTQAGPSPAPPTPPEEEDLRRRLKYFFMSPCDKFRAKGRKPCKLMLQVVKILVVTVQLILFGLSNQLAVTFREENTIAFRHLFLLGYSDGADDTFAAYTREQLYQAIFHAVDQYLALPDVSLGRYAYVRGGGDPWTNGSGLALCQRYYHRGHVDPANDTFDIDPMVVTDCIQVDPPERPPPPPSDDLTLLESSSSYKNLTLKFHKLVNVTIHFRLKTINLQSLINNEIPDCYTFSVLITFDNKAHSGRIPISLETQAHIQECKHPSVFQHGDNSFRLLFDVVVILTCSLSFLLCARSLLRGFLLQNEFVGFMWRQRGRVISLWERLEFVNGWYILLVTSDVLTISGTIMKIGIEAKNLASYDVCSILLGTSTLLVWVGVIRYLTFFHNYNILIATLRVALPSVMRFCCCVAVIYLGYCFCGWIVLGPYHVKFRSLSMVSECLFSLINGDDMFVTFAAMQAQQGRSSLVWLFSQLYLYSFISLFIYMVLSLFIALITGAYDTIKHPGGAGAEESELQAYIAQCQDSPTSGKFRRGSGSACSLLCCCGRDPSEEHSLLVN
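In this qHTS format, compounds were pin-transferred onto Ca8-dye-loaded TRPML1-DL cells induced with Tet overnight, and intracellular Ca2+ fluorescence was recorded kinetically for 110 s after a 10 s baseline. A subsequent 4uM final 54-4 (EC80) addition followed by a second 110 s read served as the antagonist phase.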
PTAP TSG101 blk – qHTS Assay for Iinhibitors of HIV-1 Budding by Blocking the Interaction of PTAP/TSG101. Fluorescence polarization, FITC-PTAP peptide / Tsg101 binding. Potency, µM (titrated, usually from 115 µM), without a hit: at the highest dose activity change, negative = inhibition, hits mostly inhibitors. 340,000 tested, under 10 active. AID 493005, 2010; active = well fitted inhibition curve with a large enough effect in the main read-out, with a control signal flat, not every such curve was filed as active; inconclusive = small, poorly fitted or top-dose-only effect, or effect the other way, or a change in a side signal; inactive = no such curve, though single readings can be large or run the other way; also: potency is read from the fitted curve at half-maximal effect; % of control where 0% means no effect
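Compounds were pin-transferred onto Tsg101 binding domain (10 uM final) in HEPES pH 7.5 buffer, then FITC-PTAP peptide was added at 50 nM final. After 20 min at RT, polarization reported peptide displacement across a qHTS concentration series.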
TRPML1 inh – qHTS for Inhibitors of the Human Mucolipin Transient Receptor Potential 1 (TRPML1). activity change, negative = inhibition, % (test concentration not listed). Mucolipin-1 (Homo sapiens), Q9GZU1. TRPML1-inducible cells, Ca2+ dye fluorescence, FDSS; hits give low values; inhibition of EC80 agonist-evoked calcium signal. AID 624415, 2012. 390,000 compounds, 0.02% hits; in the data active = activity change below about -50%; inconclusive = between about -30% and that limit;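 also: stimulus is agonist 54-4 at its EC80 concentration; % is scaled to controls: 0 for no effect and ±100 for the full control effect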
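TRPML1-DL cells, Tet-induced overnight (~16 h, 37 °C) at 1,500 cells/well, were loaded with Ca8 no-wash dye plus quencher for 45-90 min at room temperature. Compounds were pinned during FDSS kinetic reading; agonist 54-4 at EC80 (4 uM final) then added.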
TRHR enhancer – qHTS for Small Molecule Agonists and Allosteric Enhancers of Human TRH Receptor: Primary Screen for Enhancers; Thyrotropin-releasing hormone receptor (Homo sapiens), P34981; TRHR cells, fluo-8 calcium fluorescence, EC20 TRH enhancement; enhancement, % at 2 µM; 360,000 compounds, 0.66% hits; in the data active = enhancement above about 30%; also: 0% is about no effect
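TRHR-expressing cells loaded with fluo-8 calcium dye were read kinetically (ex 480/em 530) during compound addition, then stimulated with an EC20 of TRH (10 nM final). Enhancement of the Gq-mediated intracellular calcium response was scored.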
TRHR ag – qHTS for Small Molecule Agonists and Allosteric Enhancers of Human TRH Receptor: Primary Screen for Agonists | Thyrotropin-releasing hormone receptor (Homo sapiens), P34981 | TRHR cells, calcium flux fluo-8, FDSS agonist mode | activation, % at 2 µM | 360,000 compounds, 0.18% hits | AID 493084, 2011; in the data active = activation above about 30%; also: 0% is about no effect
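Read-out: compound-evoked intracellular calcium rise in TRHR cells, fluo-8 dye, kinetic FDSS fluorescence at 1 s/cycle following a 10-cycle baseline. Cells cultured overnight before dye loading (30 min–1.5 h, RT).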
Active calls of the source: *; ? = inconclusive; . = not tested or not shown.

SMILES	TRPML1 ag	PTAP TSG101 blk	TRPML1 inh	TRHR enhancer	TRHR ag
CCNc1nc(N2CCCN(C)CC2)nc2cc(OC)c(OC)cc12	0	.	.	.	.
Cc1ccc(NC(=S)Nc2cccc(S(=O)(=O)Nc3c(C)n(C)n(-c4ccccc4)c3=O)c2)cc1	-1	-2%	22	32*	0
Cc1ccc(C(=O)NNC(=O)c2ccc(NS(=O)(=O)c3cccs3)cc2)o1	0	-2%	-3	32*	0
COc1cc(C=O)cc(OC)c1[N+](=O)[O-]	0	.	.	.	.
COc1ccccc1N1CCN(C2CCCCC2NS(=O)(=O)c2ccc(Cl)cc2)CC1 (configuration not stated)	0	-12%	82	-16	46*
COc1cc(N(C)C)c(OC)cc1C=C1C=CC=C1	-1	.	.	.	.
S=C(NCCCc1cnc[nH]1)NCCCN(CCc1ccc(Cl)cc1)c1ccc(Br)cn1	0	.	.	.	.
O=C(/C=C/c1cn(CC(O)CN2CCOCC2)c2ccccc12)c1cccs1 (configuration not stated)	.	.	.	0	32*
Cc1cc(-c2nnc(SCc3ccccn3)o2)no1	0	-6%	12	31*	-1
S=C(NCc1ccco1)N1CCOCC1	0	-1%	3	0	0
O=C(NCCN1CCCCC1)Nc1ccccc1F	3	-18%	35	1	0
COC(=O)N/N=C(\C)c1ccc(-n2ccnc2)cc1	-1	0%	3	41*	0
CC(C)(C)n1ncc2c(=O)n(Cc3cccc(OC(F)(F)F)c3)cnc21	1	.	17	.	.
COc1cc2c(cc1OC)n(CC(=O)c1ccc(F)cc1)c(=O)n1nc(CCn3nc(C)cc3C)nc21	0	.	-12	36*	0
CC(C)c1cc(=O)oc2c3c4c(cc12)CCCN4CCC3	10	?	-12	1	6
COc1cccc(N/C(N)=N/c2nc(C(F)(F)F)cc(=O)[nH]2)c1	-1	-3%	20	31*	1
Cc1ccc(C(=O)NC2=NC(c3ccc(C)cc3)CC(=O)N2)cc1 (configuration not stated)	2	.	13	3	-1
CCN(CC)c1ccc2c(C)c(Cl)c(=O)oc2c1	3	-14%	-5	3	0
CC(C)(C)n1ncc2c(=O)n(Cc3ccccc3-c3ccccc3)cnc21	2	.	7	.	.
COc1cc(/C=C2\C=Cc3ccccc32)cc(OC)c1OC	0	.	.	.	.
CC(C)(C)OC(=O)N1CCC(c2c(C(=O)N3CCN(C4CCCCC4)CC3)cnn2-c2ccccc2)CC1	0	-3%	7	-3	-1
COC(=O)c1ccc(N=C2SCC(=O)N2C)cc1	0	-5%	-6	37*	0
COc1cc2c(NC3CCN(C)CC3)nc(N3CCCN(C)CC3)nc2cc1OCCCCCCN(C)C	0	.	.	.	.
O=C(CSc1nc(-c2ccccc2)c(-c2ccccc2)o1)Nc1nnc(-c2ccccc2)s1	0	0%	10	50*	0
C=CCn1c(SCC(=O)NCc2ccco2)nnc1-c1cccc(N(C)C)c1	-1	.	.	.	.
SMILES	TRPML1 ag	PTAP TSG101 blk	TRPML1 inh	TRHR enhancer	TRHR ag
COc1cc2nc(N3CCN(C)CC3)nc(NC3CCN(C)CC3)c2cc1OC	-1	.	.	.	.
Cc1ccc(N2CCN(C(=O)c3cnn(-c4ccc(F)cc4F)c3C3CCN(C(=O)OC(C)(C)C)CC3)CC2)c(C)c1	58*	.	-10	13	2
COc1ccc2oc(C(=O)OCC(=O)Nc3ccc(NC(C)=O)cc3)c(C)c2c1	1	-1%	10	38*	1
Cc1ccc(CCNc2nc3c(S(=O)(=O)c4ccc(C)cc4)nnn3c3ccsc23)cc1	0	.	-9	42*	1
COc1ccccc1CN1CCCCC1C(=O)O (configuration not stated)	-1	0%	4	41*	0
COc1ccc(NC(=O)Cn2c(=O)n(Cc3ccccc3)c(=O)c3sc4ccccc4c32)cc1	0	.	0	35*	1
O=C(Nc1cccc2ncccc12)c1ccc(F)cc1	0	0%	-6	-6	1
COc1cccc(N2CCN(C(=O)C(CCSC)NS(=O)(=O)c3ccc4c(c3)oc(=O)n4C)CC2)c1 (configuration not stated)	1	.	21	4	0
c1ccc(-c2noc(CSc3nnc(Cc4cccs4)n3-c3ccccc3)n2)cc1	0	1%	-1	40*	1
Cc1ccc(S(=O)(=O)Nc2nc3ccc(S(C)(=O)=O)cc3s2)cc1	1	-4%	1	1	0
Cc1ccccc1N(C(=O)c1snc(C(N)=O)c1N)C(C(=O)NCC1CCCO1)c1ccc(F)cc1 (configuration not stated)	-2	1%	-9	40*	-1
N=c1oc2c3c4c(cc2cc1C(=O)Nc1ccccc1)CCCN4CCC3	0	?	-6	-16	94*
CCN(CC)CCCN(Cc1cc2cc3c(cc2[nH]c1=O)OCCO3)C(=O)Nc1ccc(F)cc1	0	-2%	1	32*	-1
CC(C)c1cc2c(s1)c1cnn(Cc3ccccc3F)c(=O)c1n2C	.	.	.	-2	0
CNc1nc(N2CCCN(C)CC2)nc2cc(OC)c(OC)cc12	0	.	.	.	.
COc1ccc(Cl)cc1S(=O)(=O)NCCCn1ccnc1	1	-2%	24	22	1
CCOC(=O)CCc1cc(F)c(S(=O)(=O)N2CCN(S(=O)(=O)c3ccc4c(c3)OCCO4)CC2)cc1F	.	.	.	3	-1
COc1ccc(OCC(=O)N/N=C2/C=C(C)CC2)cc1	0	0%	8	33*	0
COc1ccc(/C=N/NC(=O)CNc2n[nH]c(=O)[nH]c2=O)cc1OC	0	-2%	-5	34*	-1
CCCOc1ccc(/C=C/c2[nH]c(=O)[nH]c(=O)c2[N+](=O)[O-])cc1OCC	1	?	-15	3	3
Cc1ccc(-c2csc(Nc3ccc(C(=O)O)cc3)[n+]2Cc2ccccc2)cc1	0	5%	0	33*	0
Cc1cccc(C)c1NC(=O)CN(C)C(C)C(=O)Nc1ccccc1-c1ccccc1 (configuration not stated)	0	-1%	-6	-4	1

Screens deposited in PubChem by National Center for Advancing Translational Sciences (NCATS).
